Records with an inconclusive call do not appear. A number with no mark means an inactive call. Calls of active or inactive are those of the source. Calls follow the shape of the dose curve; as a rule, active = well fitted activation curve with a large enough effect; inconclusive = small, poorly fitted or top-dose-only effect; inactive = no such curve, though single readings can be large or run the other way.
Potency is read from the fitted curve at half-maximal effect.

A short description of this experiment: qHTS assay for re-activators of p53 using a Luc reporter: Hit Validation. Also: nearly all actives have a fitted effect of over 75% in size. As to activation: 0% is about no effect. The conditions noted are these: p53-responsive luciferase reporter cells, luminescence, H1299 line expressing heat-sensitive Ala138Val p53; series mostly up to 46.1 µM. The gist of the method: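 H1299 (p53-null) cells stably carrying p53-A138V and a BP100-luciferase reporter, 1000 cells/well, treated 24 h at 37 deg C. Compounds at several concentrations, 1:5 dilution; nocodazole control; luminescence read after 10 min with detection reagent.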
For the molecule `CCN1CCN(/C=N/c2nc3c(s2)CCCC3)CC1`, the Potency result is “inactive”.
The same measure, in the same setting: for `Cc1ccc(NC(=O)c2ccc(OC(=O)COc3ccc(Cl)c(C)c3)cc2)cc1` the value was 9.2 µM (active); for `COc1ccc(/C(O)=C2/C(=O)C(=O)N(CCN3CCOCC3)C2c2ccccn2)cc1` (stereo not drawn), “inactive”.
Same read-out and setting: for `Oc1[nH]c2ccccc2c1C=Nc1ccc2c(c1)OCCO2` the value was 0.326 µM (active); for `Cc1cc(C)cc(NC(=O)c2sc3nc(C)cc(C)c3c2N)c1`, 11.6 µM (active); for `Cc1nc(NCCc2ccccc2)c2nnn(Cc3ccccc3Cl)c2n1`, “inactive”.
The same measure, in the same setting: as for `CC(C)N1C(=O)CN(C2CCCCCC2)C(=O)C1c1ccccc1F` (stereo not drawn), the entry is “inactive”; as for `CN(/N=C/c1ccc2c(c1)OCO2)c1ccccc1`, 14.6 µM (active); as for `Clc1cccc(N/N=C(\Cc2nc3ccccc3[nH]2)c2ccccc2)c1`, “inactive”.
For `Cc1c(C(=O)N(C)c2ccccc2Cl)cnn1-c1ccccc1`, the Potency entry is “inactive”.
For the molecule `O=C(Nc1ccccc1Oc1ccccc1)c1cc([N+](=O)[O-])ccc1Cl`, the Potency result was “inactive”.
The same measure, in the same setting: for `CCOc1ccc2cc(C#N)c(SCC(=O)OC)nc2c1` the value was 2.91 µM (active).
The same measure, in the same setting: for `O=c1cc(-c2ccc3c(c2)OCCO3)oc2ccc(Cl)cc12` the value was 0.82 µM (active); for `Oc1ccccc1-c1cc(-c2ccccc2)n[nH]1`, 3.66 µM (active).
The same measure, in the same setting: as for `CCCCc1ccc(NC(=S)N2CCCC(CO)C2)cc1` (stereo not drawn), the figure is 0.651 µM (active); as for `Cc1nc(SCC(=O)Nc2nccs2)c(C#N)c(C)c1C`, 0.651 µM (active); as for `C(=C\c1nc(-c2ccccc2)no1)/c1ccccc1`, 2.31 µM (active).
Turning to `COc1cccc(C(=O)c2sc(NC(C)C)nc2N)c1`, the activation was 25.6% [at 9.22 µM].
`c1ccc(COc2ccc(OCCOCCn3cncn3)cc2)cc1`: the Potency is 2.91 µM (active).
Consider `C=CCOc1c(OC)cc(/C=N/Nc2cccc(C(=O)O)c2)c(Br)c1Br`, for which the Potency was 13 µM (active).
On the same count and under the same terms, for `COc1ccc(N2CCN(C3CCCN(Cc4cccc(OC)c4)C3)CC2)cc1` (stereo not drawn) the value was “inactive”; for `COc1ccc2nc(SCc3ccccc3)nc(C)c2c1`, 1.46 µM (active).
In the case of `C/C(=N\NC(=S)NC(C)C)c1ccc(Cl)s1`, the Potency entry was “inactive”.
On the same count and under the same terms, for `O=C(Nc1ccc(Cl)cc1C(F)(F)F)c1ccccc1` the value was “inactive”.
The same measure, in the same setting: as for `Cc1ccc(NC(=O)/C=C/c2ccc([N+](=O)[O-])s2)c(C)c1`, the figure is 2.91 µM (active); as for `Cc1ccc(OC(=O)c2cccc(S(=O)(=O)N3CCCC3)c2)c(-n2nc3ccccc3n2)c1`, 3.66 µM (active); as for `CCOC(=O)C1CCN(S(=O)(=O)Cc2ccccc2)C1=O` (stereo not drawn), “inactive”.
As to `O=C(CSc1nnc(-c2ccc3c(c2)OCCO3)o1)N1CCCC1`, the Potency was 7.31 µM (active).
On the same count and under the same terms, for `COC(=O)Cc1n[nH]c(=S)[nH]c1=O` the value was “inactive”; for `Nc1c(C(=O)c2ccc(Cl)cc2)oc2ccccc12`, “inactive”; for `O=C(c1ccco1)n1c(=S)nc2ccccn21`, 7.31 µM (active).
On the same count and under the same terms, for `N#Cc1cc2c(nc1SCC(=O)Nc1nccs1)CCCCC2` the value was 0.206 µM (active); for `CC(=O)c1ccc(NC(=O)CCc2nnc3ccc(NCc4ccco4)nn23)cc1`, 11.6 µM (active).
For the molecule `COc1cccc(Oc2ccc(N)cn2)c1`, the Potency entry is “inactive”.
On the same count and under the same terms, for `O=C(CC1SC(N2CCCC2)=NC1=O)Nc1ccc(C(=O)Nc2ncccc2O)cc1` (stereo not drawn) the value was 16.4 µM (active); for `CN(C)c1ccc(CNC2CC(C)(C)NC(C)(C)C2)cc1`, “inactive”; for `Cc1ccc(C(=O)OCC(=O)NCC2COc3ccccc3O2)cc1` (stereo not drawn), “inactive”.
On the same count and under the same terms, for `CC1C(=O)CCN(C(C)(C)C)C1C` (stereo not drawn) the value was “inactive”.

The values above are taken from PubChem BioAssay AID624305 (National Center for Advancing Translational Sciences (NCATS), 2012).
